Drawing on PubChem BioAssay AID602314 (ICCB-Longwood Screening Facility, Harvard Medical School, 2012), this text covers inhibition for 62 compounds.

Values joined by “and” are separate entries in the source; they are usually repeats but may differ in a detail not shown here. Equal values may be shown once. The whole screen tested about 84,000 compounds, of which about 110 (0.13%) were called active. No stated cut-off is given here; in the data, active means inhibition above about 30% (passing the limit was not always enough); inactive means the rest. For the sample, actives were picked, then their nearest neighbours and some compounds at random. Some structures have more than one record in an assay (separate samples or runs), and their calls can disagree.

This assay concerns MgrA (MarR family transcriptional regulator), Staphylococcus aureus Newman. The experiment in a line: S. aureus MgrA activity modulators, primary screen, biochemical, S. aureus Newman, fluorescence polarization (AID 602314).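 Further: 0% = protein plus DNA without compound and 100% = DNA alone without protein; higher means less MgrA bound to DNA so lower polarization.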 To be noted: MgrA-DNA binding, stronger effect = higher value, concentration not given here. (Polarisation of emitted light reports the rotation of a fluorescent probe.)
For the compound `Cc1ccc2c(c1)c1c(n2CC(O)CNCc2ccccc2)CCCC1` (configuration not stated), the inhibition is -1.7% (inactive).

With `NC(=O)c1c(NC(=O)c2ccccc2)sc2c1CCCC2`, the inhibition was 0.05% (inactive).

On to `CN(Cc1ccccc1)C(=O)c1cccc(-c2nnc(-c3ccccc3)o2)c1`, for which the inhibition was 1.3% (inactive).

Turning to `CC1(C)CC(CC#N)(c2ccccc2)CCO1` (configuration not stated), the inhibition is -1.15% (inactive).

Turning to `Cc1ccc(NC2SC(=O)NC2=O)cc1` (configuration not stated), the inhibition is 1.7% (inactive).

Take `O=C(O)C1C2CCC(C2)C1C(=O)NCCCN1CCCC1=O` (configuration not stated): the inhibition was 1.45% (inactive).

`O=C(CCSc1ccc(Cl)cc1)Nc1ccc(F)c(F)c1F`: the inhibition is 0.15% (inactive).

In the case of `CC1OC(O[C@H]2/C=C/C=C/C=C/C=C/C=C/C=C/C=C/[C@H](C)[C@@H](O)[C@@H](C)[C@H](C)OC(=O)CC(O)CC(O)CCC(O)C(O)CC(O)CC3(O)C[C@H](O)C(C(=O)O)C(C2)O3)C(O)[C@H](N)C1O` (some centres not stated), the inhibition was 2.9% (inactive).

On to `CCOc1ccc(CC(C(=O)O)C(=O)O)cc1`, for which the inhibition is 0.1% (inactive).

With `CCc1cccc(CC)c1N1C(=O)CC(Sc2ccccc2N)C1=O` (configuration not stated), the inhibition was 1.1% (inactive).

As for `CC1(C)COC(c2cccc(C#N)c2)OC1`, the inhibition was -1.45% (inactive).

For the compound `C=CCC1NC(C)(C)Cc2ccccc21` (configuration not stated), the inhibition is -0.25% (inactive).

Turning to `CCCN(c1ccc(C)cc1)c1nc(=O)c2cccnc2s1`, the inhibition was 0.75% (inactive).

As for `CC1CCCCN1C(=O)c1ccccc1F` (configuration not stated), the inhibition was -1.4% (inactive).

On to `C=CCSc1nc2c(c(=O)[nH]c(=O)n2C)n1C/C=C(\C)Cl`, for which the inhibition is 3% (inactive).

As for `Cc1nc(SCSc2nc3ccccc3s2)nc2c1CCCC2`, the inhibition was 0.6% (inactive).

Take `O=C1NC(=S)N(c2ccc(Br)cc2)C(=O)/C1=C/c1ccsc1`: the inhibition was 24.2% (inactive).

As for `O=C(O)CNC(=O)c1ccc(Cl)c(Cl)c1`, the inhibition is -1.25% (inactive).

For the compound `O=C(N/N=C/C1CC=CCC1)c1ccccc1` (configuration not stated), the inhibition is 2.3% (inactive).

For the compound `Cc1ccccc1CNCc1cccs1`, the inhibition was -3.4% (inactive).

For `Cc1cc(C)c(C(=O)N2CCCCC2C)c(C)c1` (configuration not stated), the inhibition was -0.7% (inactive).

For the compound `CCN(CC)S(=O)(=O)c1cc2c3c(c1)c(C)cc(=O)n3CCC2`, the inhibition was 0.85% (inactive).

Regarding `CC1=C(C(=O)OCC2CCCCC2)C(c2ccccc2OCc2ccccc2)NC(=O)N1` (configuration not stated), the inhibition was -1.8% (inactive).

As to `CCn1c(=O)c2ccccc2n(CC(=O)c2ccc(C)cc2)c1=O`, the inhibition was -1.25% (inactive).

Take `CCOc1cc2c(cc1/C=C(\C#N)c1ccc(C(F)(F)F)cc1)OCO2`: the inhibition is 1.15% (inactive).

On to `CCC(NC(=O)Nc1cc(C)cc(C)c1)c1c(-n2cccc2)sc2c1CCN(CC)C2` (configuration not stated), for which the inhibition was 1% (inactive).

`C=CCn1cnc2c(c1=O)c1nc3ccccc3nc1n2-c1cccc(Br)c1`: the inhibition is 2.4% (inactive).

With `COc1cc(C)nc(NN)n1`, the inhibition was 2.8% (inactive).

Turning to `CC(C)c1ccc(NC(=O)CN2N=C(c3ccc(Cl)cc3)CCC2=O)cc1`, the inhibition is 0.65% (inactive).

Turning to `CC[N+](C)(CC)CCC[n+]1c(-c2ccccc2)c2cc(N)ccc2c2ccc(N)cc21`, the inhibition was 104% (active) and 0.85% (inactive).

With `COc1cccc(CC(=O)Nc2ccc(-c3csc(C)n3)cc2)c1`, the inhibition is -0.65% (inactive).

Turning to `CCC(=O)Nc1cc(NC(=O)c2ccco2)ccc1C`, the inhibition was -1.65% (inactive).

Consider `Cc1nc2onc(OCC(=O)OCc3ccccc3)c2c(C)c1C`, for which the inhibition is 0.6% (inactive).

On to `CCOc1ccc(NC(=O)c2cc(-c3ccc(OC)c(OC)c3)nc3ccccc23)c([N+](=O)[O-])c1`, for which the inhibition was -1.4% (inactive).

In the case of `CC(C)(C)C/C(=N/O)c1ccccc1`, the inhibition was 0.2% (inactive).

Consider `CCOC(=O)CC1=C(C(=O)OCC)C(c2c(F)cccc2Cl)C(C#N)=C(N)O1` (configuration not stated), for which the inhibition is 0.2% (inactive).

As to `O=C(O)C1CCCCC1C(=O)Nc1ccc2[nH]c(=S)sc2c1` (configuration not stated), the inhibition was 6.3% (inactive).

In the case of `Cc1cc(C)cc(C(=O)OCC(=O)Nc2cccc(C(F)(F)F)c2)c1`, the inhibition was 3.35% (inactive).

With `CN(C)C(=O)Cn1c(=O)n(S(=O)(=O)c2ccccc2)c2ccccc21`, the inhibition was 7.3% (inactive).

In the case of `CCn1cc(S(=O)(=O)Nc2cc(C)on2)cn1`, the inhibition is -2.15% (inactive).

Consider `COc1cc(C=Nc2ccc3[nH]c(=O)[nH]c3c2)ccc1OC(C)=O`, for which the inhibition is 0.05% (inactive).

Turning to `COC(=O)C1=C(C)NC2=C(C(=O)CC(c3ccc(Cl)cc3)C2)C1c1ccc(OC(C)=O)c(OC)c1` (configuration not stated), the inhibition is -2.1% (inactive).

Regarding `CS(=O)(=O)c1nc2ccccc2[nH]1`, the inhibition was -4.3% (inactive).

Turning to `CC(=O)Nc1ccc(-c2nnc(-c3ccco3)o2)cc1`, the inhibition is -3.3% (inactive).

In the case of `CCOC(=O)C1=C(C)N(C)C(C)=C(C(=O)OCC)C1c1ccccc1F`, the inhibition was -0.1% (inactive).

For the compound `Cn1c(-c2ccccc2)c[n+]2c1CCCCC2`, the inhibition was -2.6% (inactive).

As for `O=C(O)CCc1nn2c(=O)c3ccccc3nc2s1`, the inhibition was -0.2% (inactive).

In the case of `COc1ccccc1C=NC12CN3CN(CN(C3)C1)C2`, the inhibition was 2.95% (inactive).

Regarding `COc1ccccc1Nc1n[nH]c(=S)n1C(=O)c1cccs1`, the inhibition is 2.9% (inactive).

Turning to `COc1ccc(-c2ccc(/C=c3\sc4nc5cc(C)c(C)cc5n4c3=O)o2)c([N+](=O)[O-])c1`, the inhibition was 0.8% (inactive).

On to `Cc1ccccc1Cn1nnc(-c2ccncc2)n1`, for which the inhibition was -3.5% (inactive).

With `COc1ccc(Cl)c2c1NC(c1ccncc1)C1CC=CC21` (configuration not stated), the inhibition is 0% (inactive).

Turning to `CCc1cccc(CC)c1N1C(=O)C(C)=C(C)C1=O`, the inhibition was -0.9% (inactive).

Regarding `CSc1noc(-c2ccc(C(C)(C)C)cc2)c1C#N`, the inhibition was 4.25% (inactive).

`O=C(CC1CCCCC1)NCc1ccco1`: the inhibition was 1.25% (inactive).

As to `O=C(O)c1ccccc1Cc1cccs1`, the inhibition is -3.8% (inactive).

As for `O=C(NC1CCCCNC1=O)c1ccc(N2CCOCC2)nc1` (configuration not stated), the inhibition was -0.3% (inactive).

`CCCCOc1ccc(C2=N/C(=C\c3cc(OC)c(OC)cc3OC)C(=O)O2)cc1`: the inhibition is -1.1% (inactive).

With `C=CCn1c(=O)c(C(=O)NCC2CCCN2CC)c(O)c2cc(OC)c(OC)cc21` (configuration not stated), the inhibition was -0.05% (inactive).

For `O=C(O)c1ccc(Cl)cc1N=Cc1nc(-c2ccc(Br)cc2)oc1O`, the inhibition is -0.9% (inactive).

In the case of `Cc1cccc(OCC(=O)N2CCc3ccccc32)c1`, the inhibition was 0.6% (inactive).

For `COc1ccc(C(=O)COC2=C(C#N)C3(CCCC3)C(C#N)C(=S)N2)cc1OC` (configuration not stated), the inhibition is -1.5% (inactive).

As a reminder, the inhibition is the relative decrease from the control value, in per cent.
